# The list is not random: actives were taken first. Their share in the collection is about 10%.
# Six1-Eya2 inh: Six1/Eya2 interaction inhibition. AlphaScreen GST-Six1/His-Eya2 binding, biochemical; active compounds read low. activity change, % (concentration not given with the values). 0.56% of 360,000 active; in the data active means activity change below about -65%; inconclusive means mostly about -30% to -63%; further: on the % scale 0 is the no-effect control and ±100 the full control effect
#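 Six1/Eya2 binding was read as AlphaScreen signal after compounds were pinned into GST-Six1 plus His-tagged Eya2 (5X stock 250/500 nM) in pH 8.0 Tris/NaCl/TCEP buffer, beads added, then incubated 1 h, 37 C, dark.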
# CtBP-E1A blk: CtBP/E1A binding inhibition; AlphaScreen GST-E1A/His-CtBP binding, 1536-well; active compounds read low; activity change, % (concentration not given with the values); 0.49% of 340,000 active; in the data active means activity change below about -65%; inconclusive means mostly about -30% to -63%; further: on the % scale 0 is the no-effect control and ±100 the full control effect
#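 Protein mix (5X: 125 nM each GST-E1A, His-CtBP) was incubated with pinned compound 2 h at 37 deg C in dark, in 50 mM Tris pH 8.0 buffer with 300 mM NaCl. Glutathione donor and nickel acceptor beads followed; AlphaScreen signal read after 1 h.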
# HP1b binding inh: HP1-beta chromodomain-methylated histone interaction inhibition | AID 540317 | P83916 | Potency, µM (highest dose often 114 µM), inactives show at the highest dose activity change, negative = inhibition, hits mostly inhibitors | AlphaScreen HP1-beta / biotin-H3K9me3 peptide binding | 0.56% of 390,000 active; further: potency means the concentration at half of the fitted maximal effect; nearly all actives have a fitted effect of over 70% in size
# Target sequence (P83916 whole entry, looked up): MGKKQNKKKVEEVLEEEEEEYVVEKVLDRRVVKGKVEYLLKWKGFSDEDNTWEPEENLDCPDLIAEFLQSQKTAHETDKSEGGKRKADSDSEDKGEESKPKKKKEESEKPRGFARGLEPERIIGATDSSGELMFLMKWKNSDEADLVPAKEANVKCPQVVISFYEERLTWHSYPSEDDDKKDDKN
#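 AlphaScreen: HP1-beta (50 nM) preformed 30 min with biotin-H3(1-18)K9me3 peptide (50 nM) in PBS pH 7.4, 0.01% Tween-20. Compound added for 30 min at RT, then streptavidin donor/nickel chelate acceptor beads (10 ug/mL) for 30 min.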
# JMJD2A Tudor inh: blocks the human JMJD2A Tudor domain; O75164; AlphaScreen JMJD2A-Tudor / H3K4me3 peptide binding; Potency, µM (series often up to 114 µM), inactives show at the highest dose activity change, negative = inhibition, usual class: inhibitors; 4.4% of 390,000 active; further: potency means the concentration at half of the fitted maximal effect; on the % scale 0 is the no-effect control and ±100 the full control effect; nearly all actives have a fitted effect of over 50% in size
# BAZ2B block: inhibitors of human BAZ2B bromodomain; Q9UIF8; AlphaScreen BAZ2B-H3K14Ac peptide displacement; Potency, µM (series often up to 114 µM), inactives show at the top dose activity change, negative = inhibition, most hits filed as inhibitors; 4.4% of 360,000 active; AID 504333; further: potency means the concentration at half of the fitted maximal effect; on the % scale 0 is the no-effect control and ±100 the full control effect; nearly all actives have a fitted effect of over 60% in size
#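 BAZ2B 50 nM plus b-H3(5-23)K14Ac 50 nM, PBS pH 7.4/0.01% Tween-20, 30 min RT; compound added (max 110 uM), 30 min RT; streptavidin donor/Ni-chelate acceptor beads 10 ug/mL final, 20 min dark; AlphaScreen read.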
# G9a inh: inhibitors of human histone lysine methyltransferase G9a. G9a H3K9 monomethylation, AlphaScreen, 2 h. Potency, µM (titrated, usually from 102 µM), without a hit: at the top dose activity, negative = inhibition, actives largely listed as inhibitors. 8.8% of 350,000 active. AID 504332; further: potency means the concentration at half of the fitted maximal effect; on the % scale 0 is the no-effect control and ±100 the full control effect; nearly all actives have a fitted effect of over 75% in size
# Target sequence (Q96KQ7 913-1193 limits assumed): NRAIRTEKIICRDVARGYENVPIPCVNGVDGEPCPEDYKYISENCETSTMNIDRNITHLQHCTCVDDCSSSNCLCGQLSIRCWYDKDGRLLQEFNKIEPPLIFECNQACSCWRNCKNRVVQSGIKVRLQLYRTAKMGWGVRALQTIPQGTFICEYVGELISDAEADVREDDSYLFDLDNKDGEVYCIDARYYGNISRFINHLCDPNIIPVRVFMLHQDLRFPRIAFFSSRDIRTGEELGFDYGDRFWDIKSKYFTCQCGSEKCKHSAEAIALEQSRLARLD
#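 Step 1: enzyme (final 20 nM) with compound, 15 min RT. Step 2: substrate peptide 500 nM and SAM 20 uM, 2 h RT. Step 3: anti-H3K9me1 antibody and AlphaScreen beads, 10 min, then plate read.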
# An asterisk follows results filed as active; u = inconclusive; x = no result given; ! = a repeat was not active; [ ] = remark or other dose. Unless noted, the call rests on the fitted dose curve; in most records, active means well fitted inhibition curve with a large enough effect; inconclusive means small, poorly fitted or top-dose-only effect; inactive means no such curve, though single readings can be large or run the other way.
SMILES,Six1-Eya2 inh,CtBP-E1A blk,HP1b binding inh,JMJD2A Tudor inh,BAZ2B block,G9a inh
COc1ccc(/C=N/NC(=O)CCOc2ccccc2C)cc1OC,-7,3,27%,-6%,-31%,u
CCOC(=O)[C@]12CCCC=C1N(Cc1cccc3ccccc13)C(=O)[C@H](CC(=O)NCCCOC)C2,1,2,x,x,x,x
COc1cc(C(=O)NCCNC(=O)c2cc(OC)c(C)c(OC)c2)cc(OC)c1C,6,-4,23%,-3%,-11%,32µM*
CCc1ccc(C(=O)NNC(=O)c2cccc(N3C(=O)CCC3=O)c2)cc1,12,3,10%,-15%,-3%,-9%[2.33 µM]
COc1ccc(-n2cc(-c3ccc4c(c3)OCO4)n(CC(=O)Nc3cccc(C)c3)c2=O)cc1,x,x,-20%,u,-39%,u
C[C@H](NC(=O)c1cc2c(cn1)[nH]c1ccccc12)C(=O)O,6,-7,28µM*,45µM*,50µM*,1.4µM*
CCn1c(C2CCN(Cc3ccccc3)CC2)n[nH]c1=S,9,-19,32%,3.5µM*,7%,-51%
CCCN(c1c(C)n(C)n(-c2ccccc2)c1=O)S(=O)(=O)c1ccc(C)cc1,x,x,12%,-9%,-26%,-17%[59 µM]
CC(C)Oc1cc(F)ccc1-c1cc(C(=O)NCCCn2ccnc2)[nH]n1,-4,-11,x,x,x,x
CC1CC(C)CN(CCOc2ccc(Cl)cc2Cl)C1 (stereo not drawn),12,28,u,2.8µM*,56µM*,u
COc1cc(/C=N\NC(=O)c2ccc(-c3ccccc3)cc2)ccc1OCC(N)=O,7,11,11%,89µM*,-2%,0%
Fc1cccc(C2NN=C(c3ccccc3)S2)c1 (stereo not drawn),-10,-11,54%,-10%,-3%,u
Cc1cccc(N2CCN(Cc3nnc(-c4ccccc4C)o3)CC2C)c1 (stereo not drawn),x,x,-8%,79µM*,u,u
O=C(CNC(=O)c1ccc2n[nH]nc2c1)OC(C(=O)Nc1cc(C(F)(F)F)ccc1Cl)c1ccccc1 (stereo not drawn),x,x,x,-26%,x,x
CN(C(=O)COC(=O)CSc1ccc(C(N)=O)cc1[N+](=O)[O-])C1CCS(=O)(=O)C1 (stereo not drawn),12,0,-3%,-10%,6%,-41%
COc1ccc(N/N=C(/C)c2cnnc(-c3ccccc3)n2)cc1,7,-3,-13%,79µM*,-38%,1.4µM*
C=CCn1c(CCCOc2ccc(Cl)cc2Cl)n[nH]c1=S,6,15,43%,-2%,-33%,u
CCNc1ccc(C(=O)OCC(=O)N(Cc2ccccc2)C(C)(C)C)cc1[N+](=O)[O-],1,-1,22%,-32%,-30%,89µM*
CCCNC(=O)N[C@H]1C=C[C@H](CC(=O)OC)O[C@@H]1CO,9,-17,x,x,x,x
COc1ccc(OC)c2c1C(=O)CC2C (stereo not drawn),-2,3,x,x,x,x
Cc1cccnc1NC(=O)CNC(=O)c1cccs1,9,6,18%,-8%,11%,8%[0.501 µM]
COc1ccc(-n2nc3cc(C)c(NC(C)=O)cc3n2)cc1,5,1,4%,-12%,-15%,x
O=C(CCc1ccc(O)c(O)c1)N/N=C/c1cc2c(cc1[N+](=O)[O-])OCO2,-9,-7,u,40µM*,45µM*,3.5µM*
O=C(N/N=C\c1ccc([N+](=O)[O-])o1)C1COc2ccccc2O1 (stereo not drawn),-17,-21,39%,-11%,-16%,56µM*
O=C(Nc1ccc(C(=O)Nc2ccc(C(=O)Nc3ccc(S(=O)(=O)O)c4cc(S(=O)(=O)O)cc(S(=O)(=O)O)c34)cc2)cc1)Nc1ccc(C(=O)Nc2ccc(C(=O)Nc3ccc(S(=O)(=O)O)c4cc(S(=O)(=O)O)cc(S(=O)(=O)O)c34)cc2)cc1,x,x,x,x,x,1.3µM*
SMILES,Six1-Eya2 inh,CtBP-E1A blk,HP1b binding inh,JMJD2A Tudor inh,BAZ2B block,G9a inh
Cc1ccc(C(=O)Nc2ncc(Cc3ccc(SC(F)F)cc3)s2)cc1,6,4,17%,-7%,11%,9%
Cc1cc(C)cc(NC(=O)C(=O)NCC(c2cccnc2)N2CCc3ccccc3C2)c1 (stereo not drawn),x,x,21%,-1%,-3%,-3%[59 µM]
CCc1ccccc1Nc1cc(C(=O)NCCc2ccccc2)c2ccccc2n1,x,x,73%,0%,x,31%[59 µM]
Cc1nc(S/C(=C/c2ccc(-c3ccc(C(=O)O)cc3)o2)C(=O)O)n[nH]1,-27,0,u,20µM*,10µM*,11µM*
Cc1ccc2[nH]c(=O)c(CN(Cc3cccs3)S(=O)(=O)c3ccc4c(c3)OCCO4)cc2c1,-16,-17,30%,-10%[57.1 µM],-9%,1µM*
Cc1cc(SCC(=O)N/N=C/c2ccc(O)c(O)c2)c(C)cc1Br,0,0,-6%,-34%,u,25µM*
COC(=O)c1ccc(NC(=O)CSc2nc(=O)n(Cc3ccco3)c3c2CCC3)cc1,x,x,15%,-24%,-13%,-8%[59 µM]
COc1ccc(NC(=O)CCCN2C(=O)CN(C)C2=O)c(OC)c1,-15,x,-12%,50µM*,50µM*,-6%[12.7 µM]
CCN(C(=O)COC(=O)CCS(=O)(=O)c1ccc(C)cc1)C1CCS(=O)(=O)C1 (stereo not drawn),5,5,21%,1%,-9%,24%
NS(=O)(=O)c1cc(C(=O)O)cc(N2CCCC2)c1Oc1ccccc1,-3,4,10%,-10%,5%,18µM*!
CC(=O)N[C@@H](CSC(=O)[C@]1([C@@H](O)C(C)C)NC(=O)[C@H](C)[C@@H]1O)C(=O)O,x,x,x,x,x,-23%[12.7 µM]
Cc1occc1-c1nnc(SCC(=O)NCCc2ccccc2)n1C(C)c1ccccc1 (stereo not drawn),-8,-5,9%,-25%,u,56µM*
O=C(NCCS(=O)(=O)NCCc1ccccc1)c1ccccc1,0,3,31%,-11%,-3%,16%
COc1ccc(NC(=O)c2ccco2)c(NC(=O)c2ccc([N+](=O)[O-])cc2)c1,3,3,26%,6%,-4%,x
c1ccc(-c2cnc(SCCN3CCOCC3)n2CC2CCCO2)cc1 (stereo not drawn),7,-3,u,3.5µM*,20µM*,2.5µM*
CCCCNc1cc(C(=O)O)cc(S(N)(=O)=O)c1Oc1ccccc1,2,1,48%,-6%,-3%,-7%[59 µM]
CCN(CC)CCOC(=O)c1ccc(N/C=C(/C#N)c2nc(-c3ccc4c(c3)OCO4)cs2)cc1,-8,-5,32µM*,40µM*,u,u
S=C(NCCCCNC(=S)NCc1ccccc1)NCc1ccccc1,-13,-22,-11%,-1%,-20%,45µM*
Nc1nc(=S)c2ncn(C3CCCC3)c2[nH]1,-17,-10,u,50µM*,u,19%[0.501 µM]

# Source: PubChem BioAssay (National Center for Advancing Translational Sciences (NCATS))
